Assay outcomes from PubChem.
Pf growth 96h: inhibits malaria parasite growth, 96 h | P. falciparum luciferase reporter growth, 96 h | Potency, µM (top dose mostly 28.7 µM), inactives show top-dose activity change, negative = inhibition, actives largely listed as inhibitors | actives 6.9% (n = 320,000); also: % is scaled to controls: 0 for no effect and ±100 for the full control effect
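Two parasite generations (96 h, 37 C, 5% CO2) of compound exposure in infected erythrocytes (0.05% parasitemia, 2% hematocrit). Luciferase-reporter P. falciparum; decreased luminescence indicates inhibited growth, aimed at apicoplast-acting delayed death.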
HCV inhibitor: inhibitors of hepatitis C virus infection; Huh7.5.1 HCVcc-Cre infection, luciferase reporter, 44 h; Potency, µM (titrated, usually from 41.8 µM), inactives show at the top dose activity change, negative = inhibition, actives largely listed as inhibitors; actives 3.4% (n = 340,000); AID 651820; also: % is scaled to controls: 0 for no effect and ±100 for the full control effect
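HCVcc-Cre virus at an moi near 0.5 was added right after compound to cells cultured 4 h from seeding (1,000 cells/well). Luciferase activity was determined 44 h later, 15 min after substrate addition at RT.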
AMA1-RON2 inh: AMA1-RON2 (P. falciparum) interaction inhibition | actives 0.2% (n = 360,000) | AlphaScreen AMA1-biotinylated RON2 peptide binding | AID 720542 | Potency, µM (highest dose often 58.2 µM), inactives show at the top dose activity change, negative = inhibition, most hits filed as inhibitors;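 also: 0% = vehicle wells and -100% = peptide control; nearly all actives have a fitted effect of over 45% in size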
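AMA1 (3D7) with his tag at 25 nM final met compounds first, then biotinylated RON2 peptide at 25 nM; detection used donor plus acceptor beads, 10 µg/mL apiece, read by AlphaScreen after 30 min at room temperature.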
SARS PLpro yeast: SARS-CoV PLP inhibition in yeast; AID 485353; Potency, µM (doses to about 32.9 µM), without a hit: at the top dose activity, positive = growth rescue, most hits filed as activators; actives 0.19% (n = 330,000); S. cerevisiae expressing SARS-CoV PLpro, growth rescue; calls by dose curve; also: 0% is about no effect; nearly all actives have a fitted effect of over 55% in size
Pf growth 48h: P. falciparum growth inhibition at 48 hours (one generation) | actives 5.9% (n = 310,000) | AID 504832 | Potency, µM (top dose mostly 28.7 µM), inactives show at the highest dose activity change, negative = inhibition, most hits filed as inhibitors | P. falciparum luciferase growth in erythrocytes, 48 h; also: % is scaled to controls: 0 for no effect and ±100 for the full control effect
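Erythrocytes infected with P. falciparum carrying an integrated firefly luciferase reporter (2% hematocrit, 0.1% parasitemia final) were exposed to compounds in RPMI 1640 with 0.5% Albumax at 37 C, 5% CO2. Growth inhibition was scored as reduced luminescence.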
NS1 function inh: influenza NS1 inhibition. Potency, µM (highest dose often 46.1 µM), without a hit: top-dose activity, positive = more growth. actives 0.4% (n = 270,000). AID 2326; calls by dose curve; also: actives are rising curves; nearly all actives have a fitted effect of over 50% in size
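Recovery from NS1-induced slow growth read by OD600 in budding yeast switched to galactose assay medium (pH 6.0, -URA) at 1:100 dilution. Compound 23 nl per well; the matching strain lacking NS1 serves as control.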
* hit, by the source's call; i = inactive; u = inconclusive; x = no result given; [ ] = dose if it differs, or a comment. An excerpt weighted towards active compounds, which were near 12% of everything screened. Unless noted, calls follow the shape of the dose curve; as a rule, active = well fitted curve in the direction sought with a large enough effect; inconclusive = small, poorly fitted or top-dose-only effect, or another doubt; inactive = no such curve, though single readings can be large; an effect the other way counts as inactive or inconclusive. Potency is read from the fitted curve at half-maximal effect.

SMILES	Pf growth 96h	HCV inhibitor	AMA1-RON2 inh	SARS PLpro yeast	Pf growth 48h	NS1 function inh
Nc1ccc(C(=O)N/N=C\c2cc(N=Nc3cccc4ccccc34)ccc2O)cc1	3%	11µM*	32%	-3%	2.9µM*	7%
CC1CCN(S(=O)(=O)c2ccc3c(c2)N(CC(=O)NCCN2C(C)CCCC2C)C(=O)CS3)CC1 (centres undefined)	82%	4%	-10%	1%	u	-7%
COc1ccccc1-c1c(C)nn2c(N3CCC(C)CC3)cc(C)nc12	u	10µM*	7%	0%	u	-1%
O=c1c2ccccc2oc2cc(C#Cc3ccccn3)ccc12	x	21%	-5%	x	x	x
C=CCc1cccc(CNc2nc3ccccc3n2C)c1O	u	-9%	18%	1%	u	-16%
O=C(NCCCSc1ccccc1)c1cc(Br)ccc1O	-19%	u	10%	1%	11%	14%
N=c1n(CC(=O)c2ccc([N+](=O)[O-])cc2)c2ccccc2n1Cc1ccc(Cl)cc1	u	-8%	-9%	4%	u	2%
CCOC(=O)C1=CN(Cc2cccc(F)c2)S(=O)(=O)N(CC)C1c1ccc(F)c(Cl)c1 (centres undefined)	x	u	0%	-4%	x	x
O=C(c1cccc(S(=O)(=O)N2CCCCC2)c1)N1CCN(S(=O)(=O)c2ccc(F)cc2)CC1	9.3µM*	-25%	1%	-1%	x	-6%
CN(C)S(=O)(=O)c1cccc(CSCc2cccc(S(=O)(=O)N(C)C)c2)c1	-7%	2.2µM*	-3%	1%	-5%	2%
Cc1cc(C)c(C#N)c(N2CCN(c3ccccc3F)CC2)n1	12µM*	-5%	-2%	-1%	29%	-25%
Cc1nc([N+](=O)[O-])c(Br)n1CC(=O)c1ccc(Cl)cc1	u	10µM*	-5%	-24%	x	-83%
O=C(C1CCCN(S(=O)(=O)c2ccc(Cl)cc2)C1)N(Cc1cccs1)C1CC1 (centres undefined)	1%	10µM*	0%	-2%	13µM*	-20%
COC(=O)CN(c1ccc(C(C)C)cc1)S(=O)(=O)c1c(C)[nH]c(=O)[nH]c1=O	9.3µM*	-1%	5%	-5%	x	-1%
COc1ccc(Nc2c([N+](=O)[O-])ccc3c2=NC2(CCCCC2)N=3)cc1	42%	u	8.9µM*	0%	u	x
COCCNC(=O)C1(C)CCCN(C(=O)c2ccc3c(c2)CCO3)C1 (centres undefined)	x	x	0%	x	x	x
OC(CNCCN1CCNCC1)Cc1ccccc1 (centres undefined)	x	2%	29%	x	x	x
Nc1nc(Cl)cc(N2CCC(c3cc(-c4ccc(Cl)cc4Cl)n[nH]3)CC2)n1	u	22µM*	-22%	-23%	u	-50%
COCCN=c1scc(-c2cccs2)n1/N=C/c1ccc(O)c(O)c1O	4.1µM*	u	-22%	-94%	9.3µM*	u
c1ccc(-c2nnc(-c3ccccn3)nn2)nc1	x	u	-70%	x	x	-73%
CCOc1cc(/C=N/Nc2cc(C)nc(-n3nc(C)cc3C)n2)ccc1O	1.7µM*	u	84%	1%	0.37µM*	0%
O=C(COC(=O)c1ccc(Br)o1)Nc1ccc(N2CCOCC2)cc1	11%	16%	-11%	3%	6%	x
CCN1CCN(Cc2ccc(NC(=O)c3ccc(C)c(NC(=O)c4ccc5n[nH]nc5c4)c3)cc2C(F)(F)F)CC1	28%	3%	81%	-4%	4%	-3%
COC(=O)[C@@]12CCCCN1[C@H](c1ccc(-c3ccc(OC)cc3)c(OC)c1)[C@@H]1C(=O)N(C)C(=O)[C@@H]12	7.4µM*	u	4%	-5%	9.3µM*	x
C=CCc1cccc(CNc2nc3ccccc3n2CCN2CCOCC2)c1O	x	2%	-4%	-1%	3.7µM*	-21%
SMILES	Pf growth 96h	HCV inhibitor	AMA1-RON2 inh	SARS PLpro yeast	Pf growth 48h	NS1 function inh
COc1ccc(C(Nc2ccccn2)c2c(NC(=O)c3ccco3)sc(C)c2C)cc1 (centres undefined)	u	u	-25%	-61%	4.7µM*	11%
CC1CCN(Cc2c(C(=O)N/N=C/c3cc(Br)ccc3O)nnn2-c2nonc2N)CC1	u	3.5µM*	64%	u	u	-15%
CCCc1nn(C)c2c(=O)[nH]c(-c3cc(S(=O)(=O)Nc4ccc(NC(C)=O)cc4)ccc3OCC)nc12	12µM*	u	14%	0%	9.3µM*	-5%
CCC(Sc1nc2ccncc2[nH]1)C(=O)Nc1cc(Cl)ccc1C (centres undefined)	u	-4%	-1%	8%	-6%	-2%
CCc1ccccc1-n1nnnc1SCC(=O)Nc1ccc(N2CCN(C)CC2)cc1	u	1%	-12%	-4%	15µM*	3%
O=C(Cc1cccs1)NCCS(=O)(=O)N1CCN(c2ccccc2)CC1	x	x	0%	x	x	x
Cc1ccc(C2OCC(C)([N+](=O)[O-])CO2)cc1 (centres undefined)	x	11%	3%	x	x	x
CCCCN(CC)c1nc(-c2ccncc2)nc2ccccc12	x	5.6µM*	-17%	-48%	2.9µM*	-15%
CCC(C)NC(=O)NCc1ccccc1F (centres undefined)	u	15%	-15%	-2%	2%	-3%
CN(C)Cc1c(-c2ccc(Cl)cc2)nc2ccc(Cl)cn12	u	u	-26%	2%	-13%	x
Cc1c(C)n2c(SCC(=O)N3CCN(c4ccccc4)CC3)nnc2[nH]c1=O	u	46%	19%	x	3.3µM*	x
CS(=O)(=O)N(CC(=O)Nc1cccc([N+](=O)[O-])c1)c1ccccc1	26%	-6%	3%	1%	16%	1%
Cc1cc(C(=O)CSc2nnc(Nc3ccccc3)s2)c(C)n1CC1CCCO1 (centres undefined)	11%[5.75 µM]	u	-10%	7%	x	-1%
O=C(CN1CCOCC1)N1CCN(c2nnc(-c3ccccc3)c3ccccc23)CC1	x	-6%	0%	1%	-24%	2%
CC1CN(c2ccc(C(F)(F)F)cc2[N+](=O)[O-])CCN1S(C)(=O)=O (centres undefined)	17%	4%	1%	10%	13%	-2%
Fc1ccc(N2N=C(c3cccs3)CC2c2ccccc2)cc1 (centres undefined)	12%	u	17%	-6%	13µM*	x
O=C1c2ccsc2SCCN1Cc1c(Cl)cccc1Cl	6.6µM*	-26%	-10%	-30%	x	5%
O=C(O)CCCCCN1C(=O)C2CCCCC2C1=O (centres undefined)	9.3µM*	-4%	-22%	1%	4%	-6%
Cc1cc(OCC(F)(F)C(F)(F)C(F)(F)C(F)(F)C(F)(F)C(F)F)nc(N)n1	-2%	-2%	8%	-1%	35%	0%
Cc1ccc(Oc2cc(N3CCOCC3)nc(-c3ccccc3)n2)cc1	u	-12%	-3%	2%	-9%	4%
